Measurements reported in PubChem BioAssay AID504766 (The Scripps Research Institute Molecular Screening Center, 2011).
Several values for one entry are separate records, joined by “and”; a condition that tells them apart may be missing. Equal values may be shown once. The campaign covered roughly 340,000 compounds. About 3,400 (1%) were called active.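 The calls were made as follows: active = inhibition above the mean over all tested compounds plus 3 SD (cut at about 4.2% in these data); inactive = the rest.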 The sample as a whole holds a higher share of actives than the screen did. Some compounds were tested as several samples or in several runs, with calls that do not always agree.

The compounds below were run against Nuclear receptor subfamily 0 group B member 1 (Homo sapiens) (UniProt P51843) (assay: DAX1 (NR0B1) inhibitors, primary screen, cell-based, HEK293, Gal4-DAX1, luciferase luminescence (AID 504766;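 also: 0% = DAX1-transfected cells with DMSO and 100% = empty-vector control cells with DMSO; inhibition shows as a rise in luminescence from relieved DAX1 repression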)). Settings: HEK293 Gal4-DAX1 luciferase reporter, at 6.75 µM, stronger effect = higher value.
Nuclear receptor subfamily 0 group B member 1 (Homo sapiens), sequence (P51843 207-470 limits assumed): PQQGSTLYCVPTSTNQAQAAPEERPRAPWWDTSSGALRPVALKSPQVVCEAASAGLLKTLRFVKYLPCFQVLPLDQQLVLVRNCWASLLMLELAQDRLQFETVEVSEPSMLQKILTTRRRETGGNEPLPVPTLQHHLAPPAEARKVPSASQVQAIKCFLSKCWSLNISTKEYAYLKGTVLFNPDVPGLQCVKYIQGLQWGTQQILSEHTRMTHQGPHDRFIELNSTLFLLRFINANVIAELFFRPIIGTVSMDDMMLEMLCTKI

inhibition, 5.43% (active) and 1.58% (inactive):
CC(C)C(=O)N1CCN(CCN=CC2=C(O)CC(c3ccco3)CC2=O)CC1 (configuration not stated)

inhibition, inactive:
C[C@H]1CN([C@@H](C)CO)C(=O)CCCn2cc(nn2)CO[C@@H]1CN(C)S(=O)(=O)c1ccc(-n2cccn2)cc1 2.41%, Cc1csc(NC(=O)CN2CCCCCC2)n1 1.37%, COc1ccc(-c2ccc(CN3C(CC(C)C)C(=O)N(Cc4cn(CC5CCCCC5)nn4)CCS3(=O)=O)cc2)cc1 (configuration not stated) 1.23%, CC1=C(C(=O)N2CCOCC2)CC(CC(=O)NCc2ccco2)C(=O)N1Cc1ccc(F)cc1 (configuration not stated) 1.82%, C[C@H]1CN([C@@H](C)CO)S(=O)(=O)c2ccc(Br)cc2O[C@H]1CN(C)C(=O)c1cnccn1 -0.34%, Cc1ccc(C(=O)OC2CCCN(C)C2)cc1 (configuration not stated) 1.89%, O=C(C1CCCO1)N1CCN(C(=O)C23CC4CC(CC(C4)C2)C3)CC1 (configuration not stated) -0.78%, N#CCCN1CCN(S(=O)(=O)c2ccc(S(=O)(=O)NC3CC3)cc2)CC1 -1.02%, O=C(Nc1cc(F)ccc1F)c1ccc2c(=O)n3c(nc2c1)CCC3 3.09%, C[C@H](CO)N1C[C@H](C)[C@@H](CN(C)Cc2ccc3c(c2)OCO3)OCc2cnnn2CCCC1=O 0.31%, CC1(C)C2CCC1(C)C(OC(=O)CCn1ccnc1)C2 (configuration not stated) 0.23%, O=S(=O)(c1cccc(C(F)(F)F)c1)N1c2ccccc2-n2cccc2C1c1cccnc1 (configuration not stated) 0.07%, COc1ccc(Cl)cc1C(=O)Nc1ccc(N(C)C(C)=O)cc1 -0.13%, Cc1ccc([C@H]2N[C@]3(CCCN(Cc4ccccc4)C3=O)[C@H]3C(=O)N(Cc4ccccc4)C(=O)[C@@H]23)cc1 0.82%, O=C(c1cccs1)N1C[C@H](n2cc(C3CC3)nn2)[C@@H](O)C[C@@H]1c1ccccc1 1.63%, O=C(CN1CCCC1)Nc1sc2c(c1C(=O)Nc1ccccc1)CCCC2 1.85%, C[C@H]1CN([C@@H](C)CO)C(=O)CCCn2cc(nn2)CO[C@@H]1CN(C)C(=O)Nc1ccccc1 1.03%, CCOC(=O)CSc1nccc(N(C)C)c1C#N 0.68%, COc1ccc(NC(=O)C[C@H]2C(=O)N(CCc3ccccc3)C[C@@H]2C)cc1 0.1%, Cc1ccccc1OS(=O)(=O)c1cccc([N+](=O)[O-])c1 1.42%, COc1ccc(-c2noc(CCCC(=O)NC3CCCC3)n2)cc1OC 0.14%, Cc1ccc(Oc2nc3ccccc3n3c(C)nnc23)cc1 -0.82%, Nc1ccc(S(=O)(=O)NC(=O)c2ccccc2)cc1 1.24%, C[C@H]1Cn2cnc(C(=O)N[C@@H](Cc3c[nH]c4ccccc34)C(=O)OC(C)(C)C)c2C(=O)N1 0.77%, COC(=O)c1c(NC(=O)CSc2nncs2)sc2c1CCCCC2 -1.11%, Cc1cccc(C)c1OCC(=O)NC(Cc1c[nH]c2ccccc12)C(=O)O (configuration not stated) 0.88%, O=C(Nc1ncccc1O)c1ccc(S(=O)(=O)N2CCCC2)cc1 2.95%, COCCNc1ccc(-c2n[nH]c(=O)c3ccccc23)cc1[N+](=O)[O-] -1.07%, COc1ccccc1NC(=S)N1CCN(c2ccc(F)cc2)CC1 0.5%, CCCCCCN1C[C@@H](O)[C@H](n2cc(COC(=O)c3ccccc3)nn2)C[C@@H]1c1ccc(Cl)cc1 0.09%, NS(=O)(=O)c1ccc(CNC(=O)c2cc(S(=O)(=O)N3CCOCC3)ccc2N2CCCC2)cc1 -0.73%, Cc1occc1-c1nnc(SCC(=O)NC2CCCCC2)o1 0.12%, CCOC(=O)C1=C(C)c2ccccc2OC1(C)C(=O)OCC (configuration not stated) 0.33%, Cn1nc(N)c2ncc(C(Cl)(Cl)Cl)nc21 0.87%, O=c1[nH]c2ccccc2n1C1CCN(CCOc2ccccc2)CC1 -1.06%, OCCC1CN(Cc2ccccc2-c2ccco2)CCN1Cc1ccsc1 (configuration not stated) -0.73%, Cc1nc(-c2ccc(Cl)cc2)sc1C(=O)CBr -0.83%, COc1ccc(-n2c(-c3ccc(Cl)cc3)n[nH]c2=S)c(OC)c1 0.25%, Cc1cc(C)c2cc(C#N)c(N3CCNCC3)nc2c1 0.35%, CCCCCCNC(=O)O[C@H]1CN(C(=O)OC(C)C)N(C(=O)OC(C)C)[C@@H]2CN(S(=O)(=O)c3ccc(C)cc3)C[C@]12O 0.72%, O=C(Nc1ccc(S(=O)(=O)N2CCCCC2)cc1)C1CC(=O)N(c2ccc(F)cc2)C1 (configuration not stated) -1.03%, C[C@@H]1CN([C@@H](C)CO)C(=O)CCCn2nncc2CO[C@@H]1CN(C)S(=O)(=O)c1ccc(-c2ccccc2)cc1 0.31%, O=C(c1cccc(F)c1)N1CCC(O)(c2cccnc2)CC1 1.7%, C[C@@H]1CN([C@@H](C)CO)C(=O)c2c(c3ccccc3n2C)-c2ccccc2CO[C@H]1CN(C)C(=O)C1CC1 0.47%, CCn1c(COc2ccccc2)nnc1SCC(=O)Nc1ccc2c(c1)OCCO2 -0.24%, COC(=O)c1ccccc1N=NNc1ccc([N+](=O)[O-])cc1 2.03%

inhibition, active:
COc1ccccc1N1CCN(/N=C/c2ccc(O)cc2O)CC1 5.15%, Cc1cnc(C(=O)OCC(=O)NCCCc2ccccc2)cn1 8.25%, CC(=O)C1C(c2ccc(Cl)cc2)c2c(n[nH]c2C)CC1(C)O (configuration not stated) 5.48%, Cc1cccc(Oc2c([N+](=O)[O-])c(=O)n(C)c3ccccc23)c1 5.15%, COc1ccc(C(C(=O)NC(C)(C)C)N(C(=O)Cn2nnc3ccccc32)c2ccc(C(C)=O)cc2)cc1O (configuration not stated) 5.46%, Cc1cccc(Nc2nc(-c3ccccc3)cs2)n1 7.24%, CC(=O)Nc1cccc(-c2csc(Nc3cccc(C)n3)n2)c1 4.29%, Nc1ccc2nn(-c3ccc(Cl)cc3)nc2c1 5.29%, COc1ccc(C(=O)Nc2nncs2)c(OC)c1 5.95%, CCCCCCOC(=O)NCC(O)c1ccccc1 (configuration not stated) 4.4%
